{"source": "the supplement of paper PMC6555819", "data": [{"test_system": "THRa homodimer (NR concentration 90 nM)", "assay": "PBM binding z-score (relative to random genomic background probes); higher = stronger binding; sequences stand for … in GC…GCGATTGACAGCGTAGAATGAAGG", "outline": "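Custom Agilent 4×180K protein-binding microarrays carried double-stranded probes. Their 34-nt variable regions held direct-repeat seeds, single-nucleotide variants, half-site ablations and random human genomic background sequences. Arrays were incubated 1 h with ligand-free nuclear receptor dimers in PBS pH 7.4, 2% milk, 0.02% Triton X-100, 1 mM DTT, 0.2 mg/mL BSA and 0.4 mg/ml salmon testes DNA. Antibodies against each partner (one per run) detected binding, and scanned fluorescence was regression-normalized. Binding z-scores use random background probes as reference.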", "values": [{"sequence": "CCTTACGGGTCACTGACAGGTTAAAGCATTTGGA", "PBM binding z-score": -0.0327}, {"sequence": "GATACAGGGACAAGGCCAGAGTACGCGTATTGAT", "PBM binding z-score": 0.292}, {"sequence": "CGTCCTAGGTCAAGGTCAGTGAAAGAGACTCGAA", "PBM binding z-score": 2.95}, {"sequence": "CCTACTGAGCCAAAGGTCATTGATTCCAATGCTC", "PBM binding z-score": 1.26}, {"sequence": "CATACAGGGTCAGCCAGGCCAGAGTAGGGACGGC", "PBM binding z-score": 1.19}, {"sequence": "GGAATGAGGGCAAAGTTGATAGCATCTGTCGACG", "PBM binding z-score": 0.391}, {"sequence": "CCGAGTAGGTTATCGGGCATTCAGGCAACGGTGA", "PBM binding z-score": -0.196}, {"sequence": "TAATATAGGTAAATGCTAGGTGAAAGTCCGATCT", "PBM binding z-score": 0.419}, {"sequence": "CCTTACGGGTCACGATGTTATAGCACGACGAGCG", "PBM binding z-score": 0.472}, {"sequence": "GCAGACAGCTGAAACGCAGGTAACTCAGGGTGGC", "PBM binding z-score": -0.483}, {"sequence": "TCAATGAGGTTATAAGATCAGGGAACGTTGCAAA", "PBM binding z-score": 0.0539}, {"sequence": "CCTAACGGGTCACTGACAGGTTATAGCATTTGGA", "PBM binding z-score": -0.159}, {"sequence": "CGTCCAAAGTCAATGCTAGGTCAGTGAAAGCATT", "PBM binding z-score": 0.698}, {"sequence": "TCATATAGGTAAACAGGTGAAAGTTCGTAAGTTA", "PBM binding z-score": 0.587}, {"sequence": "ACAGACAGGTAATGAAGGTAACTCAGGCTATCAT", "PBM binding z-score": 0.263}, {"sequence": "TCAGACAGGTGAAGGTAATTCAGGTACGCAGTCG", "PBM binding z-score": 0.574}, {"sequence": "CGAACTAGGTCAAGAGGTCAAAGTCCGCTTCCCG", "PBM binding z-score": 2.51}, {"sequence": "CCTCGGAGGACAACAGGAGGTCGGAGCTGCCAGA", "PBM binding z-score": 0.0235}, {"sequence": "AGAATGAGGTTATACGTAGATCAGGAAAGAAAGT", "PBM binding z-score": 0.219}, {"sequence": "GCGACTGGGTCAAAGCAGGTTACCATAAGGTTGG", "PBM binding z-score": 0.279}, {"sequence": "CATACAGGGTCAGGTAGGCCAGAGTAGGGACGGC", "PBM binding z-score": 0.964}, {"sequence": "TCTAGTTGGTCACGGAGGCCACACACGACGGGTA", "PBM binding z-score": 0.377}]}]}
